Some test systems named below: SK-MEL-2 melanoma; EKVX NSCLC; SN12C renal; UO-31 renal; TK-10 renal; ACHN renal; CAKI-1 renal; A498 renal; CCRF-CEM leukemia; MOLT-4 leukemia; SR leukemia; RPMI-8226 leukemia; OVCAR-8 ovarian; OVCAR-5 ovarian; OVCAR-4 ovarian; SK-OV-3 ovarian; IGROV1 ovarian; OVCAR-3 ovarian; HS 578T breast; NCI/ADR-RES ovarian.
What all share (test): NCI-60 one-dose screen, 48 h (100 = growth as untreated, 0 = no growth, -100 = all killed)
Settings in all cases: 10 µM

Compounds without any hit were thinned out: in the full panel of roughly 83,000, 20% have a hit.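 Single-dose data. Exposure time 48 hours. Values below 10 considered active.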 A number with no mark means an inactive call. The source made the active and inactive calls.

On to `O=S(=O)(Oc1ccc(-c2ccc3sccc3c2)cc1)c1ccc(F)cc1`, for which the growth with SK-MEL-2 melanoma is 114%; in the assay with EKVX NSCLC, 91.5%; in the assay with SN12C renal, 96.5%; with UO-31 renal, 92.2%; with TK-10 renal, 93.7%; with ACHN renal, 107%. Besides, the growth with CAKI-1 renal is 82.7%; with A498 renal, 95.3%; in the assay with CCRF-CEM leukemia, 86.1%; in the assay on MOLT-4 leukemia it was 89.4%; in the assay on SR leukemia it was 86.3%; in the assay with RPMI-8226 leukemia, 96.4%. Moreover, the growth was 106% in the assay on OVCAR-8 ovarian; 102% in the assay on OVCAR-5 ovarian; 100% in the assay with OVCAR-4 ovarian; 107% with SK-OV-3 ovarian; 104% with IGROV1 ovarian; 110% with OVCAR-3 ovarian. Besides, the figures for the growth with HS 578T breast and in the assay on NCI/ADR-RES ovarian were 112% and 95.8%, respectively.
On to `COc1cc(NC(=O)C2=C(N3CCOCC3)/C(=C/c3ccc(Cl)cc3)CC2)cc(OC)c1OC`, for which the growth is 85.4% in the assay on SK-MEL-2 melanoma; 93.4% in the assay with EKVX NSCLC; 83.4% in the assay on SN12C renal; 72.8% in the assay on UO-31 renal; 121% with TK-10 renal; 93.5% with ACHN renal. For the same compound, the growth with CAKI-1 renal is 84.6%; in the assay on A498 renal, 98.3%; in the assay with CCRF-CEM leukemia, 39.8%; with MOLT-4 leukemia, 49.3%; in the assay on SR leukemia, 35.1%; in the assay on RPMI-8226 leukemia, 33.2%. The growth was 72.7% in the assay on OVCAR-8 ovarian; 103% in the assay with OVCAR-5 ovarian; 83.2% in the assay on OVCAR-4 ovarian; 114% with SK-OV-3 ovarian; 85.9% in the assay on OVCAR-3 ovarian; 95.2% in the assay with HS 578T breast. In the assay with NCI/ADR-RES ovarian, the growth was 72.5%.
Regarding `COc1ccc(/C=C2\CCCC3=C2N=C2SC(C)=CN2C3c2ccc(OC)cc2)cc1` (configuration not stated), the growth is 98.6% in the assay on SK-MEL-2 melanoma; 99.4% in the assay on EKVX NSCLC; 104% in the assay on SN12C renal; 82.1% in the assay with UO-31 renal; 116% in the assay on TK-10 renal; 106% in the assay with ACHN renal. In addition, the growth with CAKI-1 renal is 96.4%; with A498 renal, 76.8%; with CCRF-CEM leukemia, 104%; in the assay on MOLT-4 leukemia, 103%; in the assay with SR leukemia, 100%; in the assay with RPMI-8226 leukemia it was 71.2%. Moreover, the growth in the assay with OVCAR-8 ovarian was 95.2%; in the assay with OVCAR-5 ovarian it was 105%; in the assay on OVCAR-4 ovarian, 97%; in the assay with SK-OV-3 ovarian it was 101%; in the assay with OVCAR-3 ovarian it was 102%; in the assay on HS 578T breast, 91%. Moreover, in the assay on NCI/ADR-RES ovarian, the growth was 96.3%.
For `C=CCNCCN1C(=O)c2ccc3c4c(ccc(c24)C1=O)C(=O)N(CCNCC=C)C3=O`, the growth was -45.9% (active) in the assay with SK-MEL-2 melanoma; -82% (active) in the assay on EKVX NSCLC; -78% (active) with SN12C renal; -58.4% (active) in the assay with UO-31 renal; -6.43% (active) with TK-10 renal; -56.3% (active) in the assay on ACHN renal. The growth with CAKI-1 renal was -64.2% (active); with A498 renal it was -73.7% (active); in the assay with CCRF-CEM leukemia, 4.83% (active); in the assay on MOLT-4 leukemia it was -18.3% (active); in the assay on SR leukemia it was -8.69% (active); with RPMI-8226 leukemia, 13.5%. The growth in the assay with OVCAR-8 ovarian was -24% (active); in the assay on OVCAR-5 ovarian it was -52% (active); in the assay on OVCAR-4 ovarian, -97.5% (active); with SK-OV-3 ovarian, -38.6% (active); in the assay on OVCAR-3 ovarian, -22.5% (active); with HS 578T breast, 1.35% (active). Moreover, the growth in the assay with NCI/ADR-RES ovarian was -12.9% (active).
Turning to `O=C(CCl)Oc1ccc(OC(=O)CCl)cc1`, the growth in the assay with SK-MEL-2 melanoma is 96.1%; in the assay on EKVX NSCLC it was 90.4%; in the assay with SN12C renal it was 87.2%; in the assay on UO-31 renal it was 64.1%; in the assay on TK-10 renal, 113%; in the assay with ACHN renal, 75.2%. In addition, the growth was 93.7% with CAKI-1 renal; 97.4% in the assay on A498 renal; 13.3% in the assay on CCRF-CEM leukemia; 84.2% in the assay with MOLT-4 leukemia; 68.7% in the assay on SR leukemia; 25.7% with RPMI-8226 leukemia. Besides, the growth was 88.8% in the assay with OVCAR-8 ovarian; 111% with OVCAR-5 ovarian; 91.3% in the assay with OVCAR-4 ovarian; 93.1% in the assay on IGROV1 ovarian; 77.6% in the assay on OVCAR-3 ovarian; 82.4% in the assay with HS 578T breast. For the same compound, the growth in the assay on NCI/ADR-RES ovarian was 79.4%.
As to `COc1ccc2nc3cc(Cl)ccc3c(NCCCNCCO)c2c1`, the growth is -87.7% (active) in the assay with SK-MEL-2 melanoma; -12.9% (active) with EKVX NSCLC; 5.95% (active) in the assay on SN12C renal; -11.5% (active) in the assay with UO-31 renal; -29.4% (active) in the assay with TK-10 renal; -9.61% (active) in the assay with ACHN renal. Further, the growth is 18.7% in the assay on CAKI-1 renal; -57% (active) in the assay with A498 renal; -1.87% (active) with CCRF-CEM leukemia; 2.6% (active) in the assay with MOLT-4 leukemia; -8.29% (active) with SR leukemia; -12.1% (active) in the assay on RPMI-8226 leukemia. The growth was -23.2% (active) in the assay on OVCAR-8 ovarian; -9.73% (active) in the assay on OVCAR-5 ovarian; -35.9% (active) with OVCAR-4 ovarian; 2.85% (active) with IGROV1 ovarian; 6.23% (active) with HS 578T breast; 62.4% in the assay on NCI/ADR-RES ovarian.
Turning to `Cc1cc(C)nc(NS(=O)(=O)c2ccc(Nc3nc4nc(NCc5ccccc5)nc(-c5ccc(O)cc5)c4c(=O)[nH]3)cc2)n1`, the growth was 4.65% (active) with SK-MEL-2 melanoma; 26.7% with EKVX NSCLC; 33.1% with SN12C renal; 10.9% in the assay on UO-31 renal; 10.3% in the assay on TK-10 renal; 15.6% in the assay with ACHN renal. Moreover, the growth in the assay with CAKI-1 renal was 33.1%; with A498 renal, 42.5%; in the assay with CCRF-CEM leukemia, 19.6%; in the assay on MOLT-4 leukemia, -1.75% (active); with SR leukemia, 26.5%; in the assay with RPMI-8226 leukemia, 18.1%. Also, the growth was 49.5% in the assay on OVCAR-8 ovarian; 45.2% in the assay with OVCAR-5 ovarian; 18.3% in the assay on OVCAR-4 ovarian; 35.2% in the assay on SK-OV-3 ovarian; 34.2% in the assay with OVCAR-3 ovarian; 35.6% in the assay with HS 578T breast. In the assay with NCI/ADR-RES ovarian, the growth is 20.3%.
Take `O=C(/C=C/c1cccc(B(O)O)c1)c1cccc(B(O)O)c1`: the growth in the assay on SK-MEL-2 melanoma is 44.8%; in the assay on EKVX NSCLC it was 56.3%; with SN12C renal, -3.76% (active); in the assay with UO-31 renal, -82.5% (active); in the assay with TK-10 renal it was -11.7% (active); with ACHN renal, 0.0369% (active). In addition, the growth in the assay on CAKI-1 renal was -8.72% (active); in the assay on A498 renal, 65.5%; with CCRF-CEM leukemia, -13.8% (active); with MOLT-4 leukemia, 2.84% (active); with SR leukemia, 3.2% (active); in the assay with RPMI-8226 leukemia it was 48.2%. Moreover, the growth was -12.2% (active) with OVCAR-8 ovarian; -12% (active) in the assay on OVCAR-5 ovarian; 53.9% in the assay with OVCAR-4 ovarian; 3.23% (active) in the assay with SK-OV-3 ovarian; -28.2% (active) in the assay on OVCAR-3 ovarian; 16.9% in the assay on HS 578T breast. For the same compound, in the assay on NCI/ADR-RES ovarian, the growth was 8.08% (active).

Values taken from PubChem BioAssay (NCI).
